Source: article PMC5540273 (PLoS ONE, 2017)

Test system: MLK3
Details: concentration: 1 μM, replicates: in singlicate; n = 1
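Also: KINOMEscan kinase panel screen.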

Question: How did the “%Inh” value turn out when Cc1c(Cn2ccn3c(=O)cc(N4CCOCC4)nc23)cccc1C(F)(F)F [GSK2289044] was run?
Answer: The value was 3%.

Question: With Cc1cccc(-c2nc(Nc3ccc4[nH]ncc4c3)c3ccccc3n2)n1 [GW857175] as the molecule, how does the “%Inh” value read?
Answer: The value was 7%.

Question: For COc1cc2nccc(Nc3ccc(NC(=O)c4ccc(C)cc4)c(O)c3)c2cc1OC.Cl [GW440132], which “%Inh” value is on record?
Answer: The value was 33%.

Question: Which “%Inh” value does the source give for Cn1ccc2ncnc(Oc3cccc(C(=O)Nc4ccccc4)c3)c21 here?
Answer: The value was 12%.

Question: Which “%Inh” value does the source give for Cc1csc(-c2nc(Nc3ccncc3)c3ccccc3n2)n1 [GW869640] here?
Answer: Its value is 0%.

Question: Which “%Inh” value does the source give for Clc1cc(Cl)cc(Nc2ccnc(Nc3cc(Cl)cc(Cl)c3)n2)c1 [GSK175726] here?
Answer: Its value is 10%.

Question: With Cl.c1ccc(-c2n[nH]cc2-c2ccnc(-c3ccc(CN4CCOCC4)cc3)c2)nc1 [GW776245] as the molecule, how does the “%Inh” value read?
Answer: The value was 10%.

Question: Which “%Inh” value does the source give for O=C(O)COc1ncnc2cc(-c3ccc4[nH]ncc4c3)sc12 here?
Answer: The value was 0%.

Question: For CC(C)(C)c1ccc(C(=O)Nc2cn3cc(-c4cccnc4)ccc3n2)cc1, which “%Inh” value is on record?
Answer: Its value is 0%.

Question: With COc1ccc(C2=C(Nc3cccc(C(=O)O)c3)C(=O)NC2=O)cc1 [SB-390765] as the molecule, how does the “%Inh” value read?
Answer: The value was 27%.

Question: With Cc1cccc(-c2nc(Nc3cccc(C(N)=O)c3)c3ccccc3n2)n1 [GW876019] as the molecule, how does the “%Inh” value read?
Answer: Its value is 0%.

Question: With O=C(Nc1n[nH]c2cc(-c3cccc(F)c3F)ccc12)C1CC1 [SB-733894] as the molecule, how does the “%Inh” value read?
Answer: Its value is 4%.

Question: CC(C)(C)c1ccc(C(=O)Nc2cn3cc(Cl)ccc3n2)cc1 was tested. Which “%Inh” value did it give?
Answer: Its value is 0%.

Question: For CC1=C(C(=O)Nc2cc3cn[nH]c3cc2F)C(c2ccc(C(F)(F)F)cc2)CC(=O)N1 (stereo not shown) [GSK429286], which “%Inh” value is on record?
Answer: Its value is 0%.

Question: For Fc1cc(Cl)ccc1Nc1ccnc2cc(-c3ccc(CN4CCCCC4)o3)ccc12 [GW560116], which “%Inh” value is on record?
Answer: The value was 0%.

Question: O=C(Nc1n[nH]c2nc(-c3nccs3)c(Br)cc12)C1CCCC1 [SB-742609] was tested. Which “%Inh” value did it give?
Answer: Its value is 0%.

Question: For COc1cccc(NC(=O)NC2CCN(c3ccnc(Nc4ccc(F)cc4)n3)C2)c1 (stereo not shown) [GSK1379721], which “%Inh” value is on record?
Answer: The value was 0%.

Question: With Cc1cc(NCC(c2ccccc2)c2ccccc2)nc(NCc2ccc(C(F)(F)F)cc2)n1 [GW497681] as the molecule, how does the “%Inh” value read?
Answer: The value was 0%.

Question: For COC(=O)c1c(-c2ccccc2)c2cc(OC)ccc2c(=O)n1Cc1ccccc1, which “%Inh” value is on record?
Answer: The value was 0%.

Question: How did the “%Inh” value turn out when Cn1cncc1-c1ccc2ncnc(Nc3ccc(OCc4ccccc4)cc3)c2c1 [GW320571] was run?
Answer: Its value is 20%.

Question: With Cc1ccc(NC(=O)Nc2cc(C(C)(C)C)nn2-c2ccccc2)cc1 [GSK1014915] as the molecule, how does the “%Inh” value read?
Answer: The value was 12%.

Question: Which “%Inh” value does the source give for O=C(Nc1n[nH]c2nc(-c3nccs3)c(Br)cc12)C1CC1 [SB-742251] here?
Answer: Its value is 0%.

Question: O=C1NC(=O)C(N2CCc3ccccc32)=C1c1ccccc1Cl [SB-373598] was tested. Which “%Inh” value did it give?
Answer: Its value is 46%.

Question: For Cl.Oc1ccc(-c2nc(-c3ccccc3)[nH]c2-c2ccncc2)cc1 [SB-428218], which “%Inh” value is on record?
Answer: The value was 0%.

Question: With Fc1cccc(COc2nnc(-c3ccc4c(c3)CCO4)o2)c1 as the molecule, how does the “%Inh” value read?
Answer: The value was 0%.

Question: Which “%Inh” value does the source give for CS(=O)(=O)c1ccc(-c2c(-c3ncn[nH]3)sc(N3CCOCC3)c2C#N)cc1 here?
Answer: The value was 15%.

Question: With Cc1ccc(NC(=O)Nc2cccc(Cl)c2)cc1-c1ccc(C(=O)Nc2ccncc2)cc1 [GSK1398468] as the molecule, how does the “%Inh” value read?
Answer: Its value is 0%.

Question: Which “%Inh” value does the source give for Cc1cccc(-c2nc(Nc3ccncc3)c3ccccc3n2)n1 [GW855857] here?
Answer: The value was 6%.

Question: With Cc1cccc(-c2nc(-c3ccc(S(C)(=O)=O)cc3)sc2-c2ccnc(NCCc3ccccc3)c2)c1 as the molecule, how does the “%Inh” value read?
Answer: The value was 0%.

Question: For Cc1nnc(-c2ccc3occ(-c4ccc(S(C)=O)cc4)c3c2)[nH]1 (stereo not shown), which “%Inh” value is on record?
Answer: The value was 4%.

Question: COc1ccc2nc(-c3cccc(C)n3)nc(Nc3ccncc3)c2c1 [GSK204919] was tested. Which “%Inh” value did it give?
Answer: Its value is 7%.

Question: For O=c1cc(N2CCOCC2)nc2n(Cc3cccc(Cl)c3Cl)ccn12 [GSK2286295], which “%Inh” value is on record?
Answer: Its value is 7%.

Question: For COc1ccc(CNC(=O)NC2CCN(c3ccnc(Nc4cc(OC)c(OC)c(OC)c4)n3)C2)cc1 (stereo not shown) [GSK1379748], which “%Inh” value is on record?
Answer: Its value is 23%.

Question: Cn1ccc2ncnc(Oc3ccc(NC(=O)Nc4ccccc4)cc3)c21 was tested. Which “%Inh” value did it give?
Answer: The value was 19%.

Question: For CCn1c(-c2ccccn2)nc2cnccc21 [SB-736398], which “%Inh” value is on record?
Answer: Its value is 7%.

Test system: MRCKA
Details: concentration: 1 μM, replicates: in singlicate; n = 1

Question: For Cc1c(Cn2ccn3c(=O)cc(N4CCOCC4)nc23)cccc1C(F)(F)F [GSK2289044], which “%Inh” value is on record?
Answer: Its value is 0%.

Question: How did the “%Inh” value turn out when Cc1cccc(-c2nc(Nc3ccc4[nH]ncc4c3)c3ccccc3n2)n1 [GW857175] was run?
Answer: The value was 0%.

Question: Which “%Inh” value does the source give for COc1cc2nccc(Nc3ccc(NC(=O)c4ccc(C)cc4)c(O)c3)c2cc1OC.Cl [GW440132] here?
Answer: Its value is 13%.

Question: Which “%Inh” value does the source give for Cn1ccc2ncnc(Oc3cccc(C(=O)Nc4ccccc4)c3)c21 here?
Answer: Its value is 1%.

Question: Which “%Inh” value does the source give for Cc1csc(-c2nc(Nc3ccncc3)c3ccccc3n2)n1 [GW869640] here?
Answer: Its value is 0%.

Question: For Clc1cc(Cl)cc(Nc2ccnc(Nc3cc(Cl)cc(Cl)c3)n2)c1 [GSK175726], which “%Inh” value is on record?
Answer: The value was 9%.

Question: Cl.c1ccc(-c2n[nH]cc2-c2ccnc(-c3ccc(CN4CCOCC4)cc3)c2)nc1 [GW776245] was tested. Which “%Inh” value did it give?
Answer: The value was 29%.

Question: With O=C(O)COc1ncnc2cc(-c3ccc4[nH]ncc4c3)sc12 as the molecule, how does the “%Inh” value read?
Answer: Its value is 0%.

Question: For CC(C)(C)c1ccc(C(=O)Nc2cn3cc(-c4cccnc4)ccc3n2)cc1, which “%Inh” value is on record?
Answer: The value was 9%.

Question: Which “%Inh” value does the source give for COc1ccc(C2=C(Nc3cccc(C(=O)O)c3)C(=O)NC2=O)cc1 [SB-390765] here?
Answer: Its value is 0%.

Question: How did the “%Inh” value turn out when Cc1cccc(-c2nc(Nc3cccc(C(N)=O)c3)c3ccccc3n2)n1 [GW876019] was run?
Answer: The value was 38%.

Question: For O=C(Nc1n[nH]c2cc(-c3cccc(F)c3F)ccc12)C1CC1 [SB-733894], which “%Inh” value is on record?
Answer: Its value is 6%.

Question: CC(C)(C)c1ccc(C(=O)Nc2cn3cc(Cl)ccc3n2)cc1 was tested. Which “%Inh” value did it give?
Answer: Its value is 0%.

Question: With CC1=C(C(=O)Nc2cc3cn[nH]c3cc2F)C(c2ccc(C(F)(F)F)cc2)CC(=O)N1 (stereo not shown) [GSK429286] as the molecule, how does the “%Inh” value read?
Answer: Its value is 1%.

Question: Which “%Inh” value does the source give for Fc1cc(Cl)ccc1Nc1ccnc2cc(-c3ccc(CN4CCCCC4)o3)ccc12 [GW560116] here?
Answer: The value was 6%.

Question: For O=C(Nc1n[nH]c2nc(-c3nccs3)c(Br)cc12)C1CCCC1 [SB-742609], which “%Inh” value is on record?
Answer: Its value is 0%.

Question: With COc1cccc(NC(=O)NC2CCN(c3ccnc(Nc4ccc(F)cc4)n3)C2)c1 (stereo not shown) [GSK1379721] as the molecule, how does the “%Inh” value read?
Answer: Its value is 6%.

Question: For Cc1cc(NCC(c2ccccc2)c2ccccc2)nc(NCc2ccc(C(F)(F)F)cc2)n1 [GW497681], which “%Inh” value is on record?
Answer: The value was 3%.

Question: With COC(=O)c1c(-c2ccccc2)c2cc(OC)ccc2c(=O)n1Cc1ccccc1 as the molecule, how does the “%Inh” value read?
Answer: Its value is 0%.

Question: With Cn1cncc1-c1ccc2ncnc(Nc3ccc(OCc4ccccc4)cc3)c2c1 [GW320571] as the molecule, how does the “%Inh” value read?
Answer: Its value is 8%.

Question: Which “%Inh” value does the source give for Cc1ccc(NC(=O)Nc2cc(C(C)(C)C)nn2-c2ccccc2)cc1 [GSK1014915] here?
Answer: The value was 23%.

Question: For O=C(Nc1n[nH]c2nc(-c3nccs3)c(Br)cc12)C1CC1 [SB-742251], which “%Inh” value is on record?
Answer: The value was 3%.

Question: How did the “%Inh” value turn out when O=C1NC(=O)C(N2CCc3ccccc32)=C1c1ccccc1Cl [SB-373598] was run?
Answer: The value was 0%.

Question: How did the “%Inh” value turn out when Cl.Oc1ccc(-c2nc(-c3ccccc3)[nH]c2-c2ccncc2)cc1 [SB-428218] was run?
Answer: Its value is 43%.

Question: With Fc1cccc(COc2nnc(-c3ccc4c(c3)CCO4)o2)c1 as the molecule, how does the “%Inh” value read?
Answer: Its value is 0%.

Question: Which “%Inh” value does the source give for CS(=O)(=O)c1ccc(-c2c(-c3ncn[nH]3)sc(N3CCOCC3)c2C#N)cc1 here?
Answer: Its value is 0%.

Question: For Cc1ccc(NC(=O)Nc2cccc(Cl)c2)cc1-c1ccc(C(=O)Nc2ccncc2)cc1 [GSK1398468], which “%Inh” value is on record?
Answer: The value was 19%.

Question: For Cc1cccc(-c2nc(Nc3ccncc3)c3ccccc3n2)n1 [GW855857], which “%Inh” value is on record?
Answer: The value was 47%.

Question: For Cc1cccc(-c2nc(-c3ccc(S(C)(=O)=O)cc3)sc2-c2ccnc(NCCc3ccccc3)c2)c1, which “%Inh” value is on record?
Answer: The value was 6%.

Question: Which “%Inh” value does the source give for Cc1nnc(-c2ccc3occ(-c4ccc(S(C)=O)cc4)c3c2)[nH]1 (stereo not shown) here?
Answer: The value was 1%.

Question: How did the “%Inh” value turn out when COc1ccc2nc(-c3cccc(C)n3)nc(Nc3ccncc3)c2c1 [GSK204919] was run?
Answer: Its value is 38%.

Question: How did the “%Inh” value turn out when O=c1cc(N2CCOCC2)nc2n(Cc3cccc(Cl)c3Cl)ccn12 [GSK2286295] was run?
Answer: Its value is 8%.

Question: For COc1ccc(CNC(=O)NC2CCN(c3ccnc(Nc4cc(OC)c(OC)c(OC)c4)n3)C2)cc1 (stereo not shown) [GSK1379748], which “%Inh” value is on record?
Answer: Its value is 34%.

Question: For Cn1ccc2ncnc(Oc3ccc(NC(=O)Nc4ccccc4)cc3)c21, which “%Inh” value is on record?
Answer: Its value is 0%.

Question: Which “%Inh” value does the source give for CCn1c(-c2ccccn2)nc2cnccc21 [SB-736398] here?
Answer: Its value is 14%.
